Experimental data reported in PubChem BioAssay (Tox21).
Records with an inconclusive call do not appear. Activity calls are given as the source filed them. Unless noted, calls come from the whole dose curve; as a rule, active = well fitted curve in the direction sought with a large enough effect in the repeat runs; inconclusive = weak or mixed curves; inactive = no such curve, though single readings can be large; an effect the other way counts as inactive or inconclusive.

What was measured:
[1] = qHTS assay to test for compound auto fluorescence at 535 nm (green) in HEK293 cells (AID 720680)
[2] = qHTS assay to test for compound auto fluorescence at 460 nm (blue) in HEK293 cell free culture (AID 720681)
Summary of the method: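 Compounds were added to cell-free DMEM with 10% FBS and fluorescence read directly. The blue channel used 405 nm excitation and 460 nm emission, with triamterene as the reference fluorophore.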

[3] = qHTS assay to test for compound auto fluorescence at 590 nm (red) in HEK293 cell free culture (AID 720683)
Summary of the method: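 Cell-free wells of DMEM with 10% FBS received compound, and intrinsic fluorescence was read at excitation/emission 540/590 nm. Values expressed as equivalence to Rose Bengal sodium.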

[4] = qHTS assay to test for compound auto fluorescence at 590 nm (red) in HepG2 cell free culture (AID 720684)
Summary of the method: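 Compound was pinned into wells holding MEM with 10% FBS and no cells, and red fluorescence was read at Ex/Em 540/590 nm. Signal is expressed as auto fluorescence equivalency relative to Rose Bengal sodium.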

[5] = qHTS assay to test for compound auto fluorescence at 460 nm (blue) in HepG2 cell free culture (AID 720685)
Summary of the method: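 Compound (23 nL) or DMSO pinned into cell-free MEM with 10% FBS; blue fluorescence read at 405/460 nm excitation/emission, expressed as auto-fluorescence equivalency to triamterene.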

[6] = qHTS assay to test for compound auto fluorescence at 535 nm (green) in HepG2 cell free culture (AID 720686)
[7] = qHTS assay to test for compound auto fluorescence at 460 nm (blue) in HepG2 cells (AID 720687)
Summary of the method: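 HepG2 cells in MEM with 10% FBS, attached overnight at 37 C, were exposed to compound or DMSO for 1 hr at 37 C, 5% CO2. Blue fluorescence was read at 405/460 nm, with triamterene as reference fluorophore.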

[8] = target: Glucocorticoid receptor (Homo sapiens) (UniProt P04150); assay: qHTS assay to identify small molecule antagonists of the glucocorticoid receptor (GR) signaling pathway (AID 720692; active = well fitted inhibition curve with a large enough effect in the signal ratio in the repeat runs, not every such curve was filed as active; the % refers to the signal ratio)
Sequence of Glucocorticoid receptor (Homo sapiens) (P04150 whole entry, looked up): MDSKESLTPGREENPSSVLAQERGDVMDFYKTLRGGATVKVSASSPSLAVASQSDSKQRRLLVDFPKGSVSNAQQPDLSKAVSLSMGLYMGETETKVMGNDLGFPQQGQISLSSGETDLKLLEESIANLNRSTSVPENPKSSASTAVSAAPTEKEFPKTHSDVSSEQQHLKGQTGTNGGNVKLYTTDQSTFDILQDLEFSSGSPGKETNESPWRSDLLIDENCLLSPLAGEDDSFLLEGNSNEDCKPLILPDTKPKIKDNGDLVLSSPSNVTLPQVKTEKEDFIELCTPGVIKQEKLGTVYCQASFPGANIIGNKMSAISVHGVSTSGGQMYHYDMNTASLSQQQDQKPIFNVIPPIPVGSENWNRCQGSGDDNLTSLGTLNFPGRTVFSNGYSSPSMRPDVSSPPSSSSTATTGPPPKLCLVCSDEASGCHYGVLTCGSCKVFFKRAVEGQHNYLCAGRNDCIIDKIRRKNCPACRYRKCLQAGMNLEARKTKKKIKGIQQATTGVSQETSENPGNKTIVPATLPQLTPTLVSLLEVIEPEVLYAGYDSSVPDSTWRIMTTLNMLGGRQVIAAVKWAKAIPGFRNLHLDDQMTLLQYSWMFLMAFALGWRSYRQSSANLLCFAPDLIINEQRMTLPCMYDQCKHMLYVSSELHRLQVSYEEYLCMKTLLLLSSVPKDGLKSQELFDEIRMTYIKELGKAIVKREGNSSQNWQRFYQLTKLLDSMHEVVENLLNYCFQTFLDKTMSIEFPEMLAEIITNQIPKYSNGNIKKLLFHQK
Summary of the method: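 Cells plated, rested 4 h at 37 C/5% CO2; compounds in DMSO pin-transferred; dexamethasone added to 5 nM final; 18 h at 37 C; B/G FRET substrate added, 2 h room temperature; fluorescence measured.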

[9] = qHTS assay to identify small molecule antagonists of the glucocorticoid receptor (GR) signaling pathway - cell viability counter screen (AID 720693); note: nearly all actives have a fitted effect of over 55% in size
[10] = qHTS assay to identify small molecule antagonists of the androgen receptor (AR) signaling pathway - cell viability counter screen (AID 743033; note: nearly all actives have a fitted effect of over 45% in size)
[11] = target: Androgen receptor (Homo sapiens) (UniProt P10275); assay: qHTS assay to identify small molecule agonists of the androgen receptor (AR) signaling pathway using the MDA cell line (AID 743040; note: nearly all actives have a fitted effect of over 20% in size)
Sequence of Androgen receptor (Homo sapiens) (P10275 whole entry, looked up): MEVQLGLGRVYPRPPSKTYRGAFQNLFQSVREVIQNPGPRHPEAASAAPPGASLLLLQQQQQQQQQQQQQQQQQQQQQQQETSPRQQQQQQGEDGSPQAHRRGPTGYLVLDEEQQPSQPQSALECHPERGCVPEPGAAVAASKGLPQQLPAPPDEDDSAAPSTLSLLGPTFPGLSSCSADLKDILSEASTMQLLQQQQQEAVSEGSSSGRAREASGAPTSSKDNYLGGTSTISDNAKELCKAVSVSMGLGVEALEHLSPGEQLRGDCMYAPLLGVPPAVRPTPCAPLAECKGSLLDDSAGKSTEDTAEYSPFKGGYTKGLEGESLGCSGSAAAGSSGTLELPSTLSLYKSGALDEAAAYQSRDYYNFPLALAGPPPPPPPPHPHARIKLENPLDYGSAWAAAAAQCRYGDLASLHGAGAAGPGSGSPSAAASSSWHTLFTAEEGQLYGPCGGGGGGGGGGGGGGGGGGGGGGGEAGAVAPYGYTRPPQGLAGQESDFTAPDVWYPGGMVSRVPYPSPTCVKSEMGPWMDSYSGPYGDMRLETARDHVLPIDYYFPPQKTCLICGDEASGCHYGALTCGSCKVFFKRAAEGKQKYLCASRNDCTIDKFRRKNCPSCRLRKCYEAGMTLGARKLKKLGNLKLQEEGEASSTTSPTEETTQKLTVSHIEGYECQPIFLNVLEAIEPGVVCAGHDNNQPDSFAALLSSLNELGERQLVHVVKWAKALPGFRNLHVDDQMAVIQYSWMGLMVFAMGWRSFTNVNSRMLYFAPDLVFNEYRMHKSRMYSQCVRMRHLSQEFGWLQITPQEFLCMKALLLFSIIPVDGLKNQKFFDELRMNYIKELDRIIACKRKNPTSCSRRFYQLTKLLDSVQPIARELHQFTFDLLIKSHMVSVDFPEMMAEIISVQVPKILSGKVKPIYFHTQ
Summary of the method: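 MDA-kb2 breast carcinoma cells carrying MMTV-luciferase (responsive to AR and GR), plated 5 h then treated 16 h with compounds at 37C, 0% CO2. Read-out was ONE-Glo luminescence after 30 min at room temperature.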

[12] = qHTS assay to identify small molecule antagonists of the androgen receptor (AR) signaling pathway using the MDA cell line - cell viability counter screen (AID 743041; note: nearly all actives have a fitted effect of over 45% in size)
Summary of the method: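 MDA-kb2 AR-luc cells (MMTV-luciferase, AR/GR responsive) treated with compounds plus R1881 agonist for 16 h at 37C. CellTiter-Fluor added at 15.5 h; fluorescence read after 30 min in the same wells.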

[13] = target: Glucocorticoid receptor (Homo sapiens) (UniProt P04150); assay: qHTS assay to identify small molecule agonists of the glucocorticoid receptor (GR) signaling pathway (AID 720691; active = well fitted activation curve with a large enough effect in the signal ratio in the repeat runs, not every such curve was filed as active; the % refers to the signal ratio)
Summary of the method: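 Agonist mode in a HeLa line carrying a GRE-controlled beta-lactamase reporter. Compounds act for 18 h at 37 C before a 2 h room-temperature FRET substrate step and fluorescence reading.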

[14] = qHTS assay for identifying genotoxic compounds that show differential cytotoxicity against isogenic chicken DT40 cell lines with known DNA damage response pathways - wild type cell line (AID 743012); note: nearly all actives have a fitted effect of over 60% in size
Summary of the method: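 Cells (DT40 wild type, 300/well) are treated with DMSO-dissolved compounds after a ~0.5 h pre-incubation and kept 40 h at 37 C/5% CO2. Viability is then measured by CellTiter-Glo luminescence following 30 min at room temperature.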

[15] = qHTS assay for identifying genotoxic compounds that show differential cytotoxicity against isogenic chicken DT40 cell lines with known DNA damage response pathways - Rev3 mutant cell line (AID 743014); note: nearly all actives have a fitted effect of over 55% in size
[16] = qHTS assay for identifying genotoxic compounds that show differential cytotoxicity against isogenic chicken DT40 cell lines with known DNA damage response pathways - Rad54/Ku70 mutant cell line (AID 743015); note: nearly all actives have a fitted effect of over 60% in size
[17] = target: Androgen receptor (Homo sapiens) (UniProt P10275); assay: qHTS assay to identify small molecule agonists of the androgen receptor (AR) signaling pathway (AID 743036; active = well fitted activation curve with a large enough effect in the signal ratio in the repeat runs, with a control signal flat, not every such curve was filed as active; the % refers to the signal ratio)
Summary of the method: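 Screening used 2,000 AR-bla HEK293 cells per well, treated 16 h at 37C with test compounds in DMSO alongside positive and DMSO-only controls; beta-lactamase activity was then read by LiveBLAzer B/G FRET fluorescence after 2 h at room temperature.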

[18] = target: Androgen receptor (Homo sapiens) (UniProt P10275); assay: qHTS assay to identify small molecule antagonists of the androgen receptor (AR) signaling pathway using the MDA cell line (AID 743042; note: nearly all actives have a fitted effect of over 55% in size)
Summary of the method: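 MDA-kb2 breast carcinoma cells carrying MMTV-luciferase (AR/GR responsive) were co-treated with compounds and the agonist R1881 for 16 h at 37C. Inhibition read as ONE-Glo luminescence; CellTiter-Fluor fluorescence measured in parallel for cytotoxicity.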

[19] = target: Androgen receptor (Homo sapiens) (UniProt P10275); assay: qHTS assay to identify small molecule antagonists of the androgen receptor (AR) signaling pathway (AID 743035; active = well fitted inhibition curve with a large enough effect in the signal ratio in the repeat runs, not every such curve was filed as active; the % refers to the signal ratio)
Summary of the method: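 Antagonism is scored as loss of R1881-driven beta-lactamase reporter expression in HEK293 cells carrying the reporter under a UAS element, after 16 h co-treatment at 37C and a 2 h room-temperature FRET substrate read.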

Measured: Potency

O=C(c1ccccc1O)c1ccccc1O
not listed: [13] | [14] | [15] | [16] | [17] | [18] | [19]
inactive: all other assays above

COC(=O)Nc1ccc(Cl)c(Cl)c1
not listed: [8] | [19]
inactive: all other assays above

CCCC[N+](C)(CCCC)CCCC
not listed: [4] | [9] | [11] | [14] | [16] | [17] | [18] | [19]
inactive: all other assays above

CC(C)(C)OC(=O)c1cccc(N)c1
not listed: [11] | [17] | [18] | [19]
inactive: all other assays above

Nc1c2c(nc3c1CCC3)CCCC2
not listed: [7] | [8] | [9] | [13] | [17] | [19]
inactive: all other assays above

CCOCC(C)O (centres undefined)
not listed: [7] | [11] | [17] | [18] | [19]
inactive: all other assays above

CC(C)C(=O)OC(=O)C(C)C
not listed: [4] | [9] | [11] | [17] | [18] | [19]
inactive: all other assays above

CC(C)(C)c1ccc(-c2ccc(C(C)(C)C)cc2)cc1
not listed: [10] | [14] | [15]
inactive: all other assays above

NC(CCC(=O)O)C(=O)O (centres undefined)
not listed: [9] | [11] | [14] | [17] | [18] | [19]
inactive: all other assays above
